Screens (PubChem BioAssay)
FBPA coupling cs: counter-screen for Giardia aldolase inhibitors: coupling enzyme system | activity change, negative = inhibition, % at 58.2 µM, hits read low | 290,000 tested, 0.67% active | coupling enzyme system counterscreen, AmpLite Red fluorescence; in the data active means activity change below about -30%
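Final compound at 57.5 uM, incubated 10 min at RT with coupling enzyme reagent (glyceraldehyde-3-phosphate), then 20 min with substrate and AmpLite Red detection. Fluorescence read at 525/598 nm; tests interference with the coupling assay, not aldolase inhibition.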
Tau fluor counter: counter-screen for tau fibril formation inhibitors | Potency, µM (highest dose often 57.7 µM), for inactives: at the highest dose activity change, negative = decrease | tau K18 P301L Alexa594 fluorescence, heparin fibrillization | AID 1463 | 280,000 tested, 0.93% active; further: potency means the concentration at half of the fitted maximal effect; nearly all actives have a fitted effect of over 55% in size
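Human tau K18 P301L (15 uM unlabeled, 0.24 uM Alexa 594-labeled) in 100 mM sodium acetate pH 7 with 20 uM heparin, 6 hr at 37 C. ThT 30 uM added, 1 hr ambient; Alexa 594 FP and total fluorescence read at 555/632 nm.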
Tau ThT inhib: blocks human tau fibril formation measured by thioflavin T | recombinant tau K18 P301L, heparin-induced fibrillization, ThT fluorescence | Potency, µM (series often up to 57.4 µM), inactives show at the top dose activity, negative = inhibition, most hits filed as inhibitors | 270,000 tested, 2.1% active; further: potency means the concentration at half of the fitted maximal effect; nearly all actives have a fitted effect of over 55% in size
Target sequence (P10636 561-689 P618L limits assumed): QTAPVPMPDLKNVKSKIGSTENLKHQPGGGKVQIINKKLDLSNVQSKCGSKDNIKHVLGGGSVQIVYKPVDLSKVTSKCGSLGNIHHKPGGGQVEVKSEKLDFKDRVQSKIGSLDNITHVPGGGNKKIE
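Using a mix of unlabeled (15 uM) and Alexa 594-labeled (0.24 uM) tau K18 P301L, heparin-triggered fibrillization over 6 hr at 37 C was scored by ThT fluorescence.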
Tau fibril FP: inhibitors of human tau fibril formation; K18 P301L tau heparin fibrillization, Alexa594 FP, 6 h; AID 1468; Potency, µM (series often up to 57.7 µM), for the others: at the highest dose activity, negative = inhibition, most hits filed as inhibitors; 280,000 tested, 0.39% active; P10636; further: potency means the concentration at half of the fitted maximal effect; nearly all actives have a fitted effect of over 55% in size
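Read-out: fluorescence polarization of Alexa 594-labeled tau (0.24 uM), 555 nm excitation, 632 nm emission. Mixtures held 15 uM unlabeled K18 P301L, compound and 20 uM heparin, pH 7 acetate buffer, incubated 6 hr at 37 C.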
Sfp inh: Sfp phosphopantetheinyl transferase inhibition | Q9F4F7 | Biochemical Sfp PPTase activity, qHTS | Potency, µM, for the others: largest response in the series, negative = inhibition, actives largely listed as inhibitors | 310,000 tested, 3.5% active | AID 1490;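 further: the enzyme is Sfp with the accession as filed and its product quenches rhodamine fluorescence; potency means the concentration at half of the fitted maximal effect; 0% = enzyme reaction without inhibitor and -100% = no enzyme wells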
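With Hepes-Na pH 7.6 buffer containing 10 mM MgCl2, Sfp (15 nM) modified BHQ-2-YbbR (12.5 uM) using rhodamine-CoA (5 uM). Two reads 30 minutes apart at 525/598 nm yielded each well's rate.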
An asterisk follows results filed as active; ? = inconclusive; nt = no result given; [ ] = remark or other dose. Sampled rows, rich in hits. Any-hit rate of the full collection: about 5.2%. Unless noted, the call rests on the fitted dose curve; in most records, active means well fitted curve in the direction sought with a large enough effect; inconclusive means small, poorly fitted or top-dose-only effect, or another doubt; inactive means no such curve, though single readings can be large; an effect the other way counts as inactive or inconclusive. Unless noted, on the % scale 0 is the no-effect control and ±100 the full control effect.

SMILES	FBPA coupling cs	Tau fluor counter	Tau ThT inhib	Tau fibril FP	Sfp inh
COc1ccc(NC(=O)CSc2sc3c(O)cc(=O)[nH]c3c2C#N)c(OC)c1	0	nt	nt	nt	?
COc1cc(-c2nnn(CC(=O)Nc3ccc(OC(F)(F)F)cc3)n2)cc(OC)c1OC	nt	?	-3%	18µM*	nt
COc1cccc(/C=N/NC(=O)c2cc3c(OC)c(OC)ccc3[nH]2)c1OC	-5	?	7.9µM*	?	1%
COc1ccc(C(=O)NCCSc2c[nH]c3ccccc23)cc1OC	nt	?	?	3%	nt
Cc1ccc(CNC(=O)CCS(=O)(=O)c2cc(Br)cc3c2N(C(=O)C2CC2)CC3)cc1	nt	-13%	-11%	6%	nt
CCCCCCCC/C=C\CCCCCCCCCCCC(=O)O	12	nt	nt	nt	-14%
COc1ccc(-c2nc3ccc(N4CCCC4)cc3c(=O)[nH]2)cc1OC	0	?	2.2µM*	3%	-2%
CC[C@H](C)[C@H](NC(=O)[C@H](CC(=O)O)NC(=O)[C@H](CC(C)C)NC(=O)[C@H](Cc1cnc[nH]1)NC(=O)[C@H](C)NC(=O)[C@H](Cc1ccccc1)NC(=O)[C@H](Cc1ccc(O)cc1)NC(=O)[C@@H](NC(=O)[C@H](C)NC(=O)[C@H](CCC(=O)O)NC(=O)[C@H](CCCCN)NC(=O)[C@H](CC(=O)O)NC(=O)[C@H](CCSC)NC(=O)[C@H](CC(C)C)NC(C)=O)C(C)C)C(=O)N[C@H](C(=O)N[C@@H](Cc1c[nH]c2ccccc12)C(=O)O)[C@@H](C)CC	3	nt	nt	nt	1%
O=C(Cn1ncc2c3ccccc3n(Cc3cccc(Cl)c3)c2c1=O)N1CCCCCC1	nt	-6%	-2%	2%	nt
O=c1c2ccccc2nc2ccc(NCc3ccco3)nn12	0	-22%	18µM*	22µM*	40µM*
O=C(/C=C/c1cccs1)N1CCN(c2ccc(O)cc2)CC1	-6	-17%	?	3%	45µM*
O=C(COc1ccc(Cl)cc1)Nc1nc(-c2ccncc2)cs1	nt	nt	nt	nt	22µM*
COc1ccc(-c2cc(C(C)=O)c(C)n2CCC(=O)Nc2ccc(C)c(Cl)c2)cc1	nt	?	7%	-4%	nt
Cc1cccc(-c2nc(CN3CCCC(C(=O)NCc4ccc(Cl)cc4)C3)c(C)o2)c1 (stereo not given)	nt	-14%	?	8%	nt
COc1cc(/C=C2\N=C3CCCCCN3C2=O)ccc1O	1	-5%	-16%	10%	9%
CC1(C)Cc2nc(NC3CCCCC3)c(C#N)cc2CO1	1	-12%	-7%	1%	18%
c1ccc(-n2c(SCc3nc(-c4cccs4)no3)nnc2-c2ccco2)cc1	-20	-10%	-17%	-1%	-10%
O=C(NNC(=S)Nc1ccccc1)NNC(=S)Nc1ccccc1	2	6%	5%	2%	7%
CNc1cc(N2CCN(S(=O)(=O)N(C)C)CC2)ccc1[N+](=O)[O-]	-2	-2%	16µM*	-2%	10%
O=C(O)CCc1ccc(-c2ccccc2)n1Cc1ccco1	7	-24%	?	-9%	35µM*
CCn1c(C(=O)NCc2ccccc2C)cc2oc3ccccc3c21	nt	?	?	-4%	nt
Cc1nc2sc(C(c3ccco3)N3CCC(C)CC3)c(O)n2n1 (stereo not given)	0	2%	-9%	0%	16µM*
Cc1ccc[n+](/C(C(=S)NCc2ccco2)=C(/[O-])c2ccccc2Cl)c1	-32*	-10%	-8%	-10%	45µM*
O=C(/C=C/c1ccc2c(c1)OCO2)c1cccs1	-8	-4%	?	6%	71µM*
Cc1cccc(C(=O)N/C(=C\c2ccco2)C(=O)N2CCCCCC2)c1	2	nt	nt	nt	3%
SMILES	FBPA coupling cs	Tau fluor counter	Tau ThT inhib	Tau fibril FP	Sfp inh
C[C@]12CC[C@@H]3c4ccc(O)cc4CC[C@H]3[C@@H]1CCC2OC(=O)CCC1CCCC1 (stereo not given in full)	nt	nt	nt	nt	27%
c1ccc(CCc2nn3c(Cc4ccccc4)nnc3s2)cc1	6	-1%	-16%	1%	22µM*
O=C(NCc1ccco1)c1ccc2c(c1)N(Cc1ccccc1)C(=O)c1ccccc1S2(=O)=O	nt	?	-2%	?	nt
COc1ccc(/C=C/C=C2\NC(=S)NC2=O)cc1	6	-11%	2µM*	11%	16%
CC1=NN(C(N)=S)C(=O)C1N=Nc1cccc2ccccc12 (stereo not given)	0	?	4µM*	-9%	-1%
Cc1ccc(Nc2nc(-c3ccc(O)c(O)c3)cs2)nc1	-11	14µM*[quencher]	10µM*	14%	35µM*
COc1ccc(C(=O)/C(C#N)=N/Nc2cccc([N+](=O)[O-])c2)cc1	6	?	7.9µM*	5%	-10%
Clc1ccc(CSc2ccc(-c3ccco3)nn2)cc1	1	-11%	-18%	-9%	56µM*
CCC(=O)OC1C2CC3=C4CC(=O)OC(c5ccoc5)[C@]4(C)CCC3[C@@](C)(C2=O)C(CC(=O)OC)C1(C)C (stereo not given in full)	0	-10%	-9%	6%	-1%
O=CC1=C(N2CCOCC2)/C(=C/c2ccc(Cl)cc2)CC1	1	-9%	?	-2%	-13%
O=C(CSc1ncc(-c2ccccc2)[nH]1)Nc1cccc(Br)c1	nt	16µM*[quencher]	?	?	nt
CCNC(=S)NNc1nc(N2CCOCC2)nc(N2CCOCC2)n1	0	3%	3%	0%	14µM*
CCOC(=O)c1cnc2c(-c3ccccc3)cnn2c1N	2	-10%	-14%	1%	21%
CCN1C(=O)/C(=C2\SC(=S)N(NC(=O)c3ccccc3O)C2=O)c2ccccc21	-4	20µM*[quencher]	20µM*	?	-21%
CC1=NN(c2ccc(C(=O)O)cc2)C(=O)/C1=C/c1ccc(-c2ccccc2F)o1	2	nt	nt	nt	-21%
C=C1C(c2ccc(C)cc2)=CCc2cc(C)cc(C)c21	4	-12%	?	4%	-11%
CCc1nc(-c2ccc(C)c(S(=O)(=O)N3CCN(c4ccc(C(C)=O)cc4)CC3)c2)no1	nt	-11%	-1%	9%	nt
CC(=O)NC1C(O)O[C@H](C(=O)O)[C@@H](O)[C@@H]1O (stereo not given in full)	1	nt	nt	nt	5%
O=C1CCC[C@H]2OC12[C@@H](O)CCc1ccccc1 (stereo not given in full)	1	-8%[11.6 µM]	-10%[11.5 µM]	-11%[11.6 µM]	18%
Cn1c(=O)c2sccc2n2c(CCCC(=O)Nc3ccc(Oc4ccc(Cl)cc4)cc3)nnc12	nt	?	2%	4%	nt
OCCNCC(O)CN1c2ccccc2Sc2ccccc21 (stereo not given)	-1	nt	nt	nt	8%
